From PubChem BioAssay AID1347056 (Sanford-Burnham Center for Chemical Genomics, 2019)
The campaign covered roughly 360,000 compounds. About 3,600 (1%) were called active.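 How the source made its calls: active means compounds whose plate-normalised and pattern-corrected inhibition of the luciferase reporter signal at the single screening dose is 50% or more; inactive means the rest.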 What follows is part of a selection rich in actives, with near analogues and random picks from the rest.

Experiment: inhibitors of TROY-driven NF-kB signaling, primary screen, Q293 LMP1-TROYcd cells, NF-kB luciferase, uHTS (AID 1347056)
Settings: Q293 LMP1-TROYcd NF-kB luciferase reporter, 4 h; at 10 µM; stronger effect = higher value

inhibition, active:
Cc1ccc(SCC(=O)c2cc(C)c(OC(=S)N(C)C)c(C)c2)cc1 63.3%
CSc1ncnc2c1ncn2CC(=O)C1CCC2C3CCC4=CC(=O)CCC4(C)C3CCC12C (configuration not stated) 76.2%
Cc1ccc2nc(-c3ccc(Br)cc3)cn2c1 71.4%
O=C(Nc1cccc(S(=O)(=O)Nc2ccc(Cl)cc2)c1)c1ccc2c(c1)OCCO2 56.2%
Cc1ccc2occ(/C=N/NC(=O)c3ccccc3C)c(=O)c2c1 57.9%
O=C(COC(=O)c1ccccc1)c1ccc2c(c1)OCCO2 80.8%
CN1OC[C@@H]2CN(S(=O)(=O)c3cccc(C(F)(F)F)c3)[C@H](c3ccc(-c4cc5ccccc5o4)cc3)C[C@@H]21 64.2%
CC(C)c1ccc2c(c1)c(SC(C)(C)C)c(CC(C)(C)C(=O)O)n2Cc1ccc(Cl)cc1 65.6%
CC(=O)N1CCCc2cc(S(=O)(=O)N3CCCC(C(=O)N4CCN(c5cccc(Cl)c5)CC4)C3)ccc21 (configuration not stated) 54.2%
O=C1CSC(=S)N1c1ccc(O)cc1 50.1%
O=C(NC1CC1)c1cccc(Br)c1 79.2%
O=C(Nc1cccnc1)c1noc2c1CCCCC2 64.2%
Cc1ccc(N/C=C/C(=O)c2ccccc2)cc1C 56.6%
O=C(CN1C(=O)c2ccccc2S1(=O)=O)N1CCc2ccccc21 89.1%
O=C(CSc1nc(Nc2ccccc2)nc(N2CCOCC2)n1)Nc1cc(Cl)ccc1O 64.7%
O=c1oc2ccccc2cc1-c1cn(-c2ccccc2)c(=S)[nH]1 90.1%
O=C(N/N=C/c1ccc(OC(=O)c2ccccc2Cl)cc1)c1ccc(O)cc1 54.5%
O=C(/C=C/c1ccc(Cl)c([N+](=O)[O-])c1)c1ccc(O)cc1 55.6%
COc1ccccc1-n1nnnc1S(=O)(=O)Cc1ccc(Cl)cc1 68.3%
CSc1ncccc1C(=O)Nc1nc2ccc(F)cc2s1 54.6%
COCCn1c(C)cc(C2=NNC(=Nc3ccc(F)cc3)SC2)c1C 56.7%

inhibition, inactive:
CC(C)c1nc(CNC(=O)CC2C(=O)NCCN2Cc2cccc(F)c2F)cs1 (configuration not stated) 4.78%
CCn1c(CC(=O)Nc2ccccc2C)nnc1SCC(=O)NC1=NCCS1 11%
O=C(CSc1nc2[nH]ncc2c(=O)[nH]1)Nc1ccc(F)cc1 -9.77%
Cc1ccc(CN(Cc2cccnc2)C(=S)Nc2cc(Cl)ccc2C)cc1 -0.68%
Cc1noc(C)c1COC(=O)COc1ccc(-c2ccccc2)cc1 4.68%
O=C(O)c1ccc2c(=O)n3c(nc2c1)/C(=C/c1ccc(OC(F)F)cc1OC(F)F)CC3 1.62%
NC(=O)C1(C(N)=O)OC1c1ccc(Cl)cc1Cl (configuration not stated) -4.3%
CC1(c2ccccc2)NC(=O)N(CC(=O)Nc2cc(Cl)ccc2N2CCOCC2)C1=O (configuration not stated) -24.9%
COc1cc2c(cc1OC)CN(C(=O)c1ccc(S(=O)(=O)N3CCCCCC3)cc1)CC2 -2.54%
COCCCn1c(-c2cccs2)nc2nc3ccccc3nc21 1.22%
C/C(=N\NC(=O)Cc1ccccc1[N+](=O)[O-])c1cccnc1 -4.21%
CCOC(=O)C(C)n1nc(-c2ccccc2)c2ccccc2c1=O (configuration not stated) 7.19%
CCC(C)NC(=O)CN(C1CCCCC1)S(C)(=O)=O (configuration not stated) -2.32%
CC1(C)N=C(N)NC(Nc2ccc(Cl)cc2)=N1 -5.09%
Cc1cccc(-c2nc3ccc(C(=O)NCCN4CCN(C)CC4)cc3nc2-c2cccc(C)c2)c1 -28%
CN(C)c1nc(=Nc2cccc(Cl)c2)ss1 -31.5%
Cc1cccc2nc(CSc3nc4[nH]ncc4c(=O)n3-c3cccc(Cl)c3)cc(=O)n12 35.3%
Cc1cccc(CN2CCC(CNC(=O)Nc3ccc(F)c(Cl)c3)CC2)c1 12.4%
OCCNCCOc1ccc(Cl)c(Cl)c1 10.3%
COc1cc(N2C(=O)CSC2=S)cc(OC)c1OC 33.1%
CCOC(=O)Cc1c(C)nc2c(C#N)c(C)nn2c1C 10.1%
Cc1ccc(F)cc1NC(=O)N1CCCN(c2ccc(C(F)(F)F)cn2)CC1 8.63%
CC(=O)Nc1cncc(-c2ccccc2CO)n1 -15.3%
N/C(=N\OC(=O)CCC1CCCCC1)c1ccccn1 -40.4%
COc1ccc(C(CNC(=O)c2ccc(OCc3cscn3)cc2)N2CCCC2)cc1 (configuration not stated) 0.55%
C=CCC[C@@H](Cc1ccc(F)cc1)C(=O)O[C@H](CNC(=O)[C@H](CC=C)CC(=O)N(CCO)Cc1ccccc1)c1ccccc1 46.6%
COCCNc1nc(NCc2ccc(NC(C)=O)cc2)c2sccc2n1 8.19%
O=C(CCc1[nH]c2ccccc2c1Sc1ccccc1)N(CCO)CCO 7.74%
CC(C)CCN1CCC(C)(NC(=O)c2ccccc2)C1=O (configuration not stated) -0.82%
COc1ccc(-n2nnnc2SCC(=O)NCc2cccs2)cc1 -11.6%
COCCOC(=O)c1c(C)oc2cc(Br)c(OCC(N)=O)cc12 9.46%
CCOc1ccc(C2c3[nH]c4ccccc4c3CCN2Cc2cccn2-c2ncccn2)cc1 (configuration not stated) 47.5%
O=C(Nc1ccc(Cl)cc1)c1cc2nc(C3CC3)cc(C(F)(F)F)n2n1 -25.1%
COC(=O)CNS(=O)(=O)c1ccc(Cc2ccc(S(=O)(=O)NCC(=O)OC)cc2)cc1 13.7%
O=C(CNC(=O)c1ccccc1)NCC(=O)OCc1ccc(Cl)cc1 17.5%
Cc1ccsc1C(=O)OCC(=O)NCCc1ccccc1 -56.3%
COc1ccc(C)cc1NC(=O)CSc1cccc[n+]1[O-] 13%
Cc1cccc(C(=O)Nc2ccccc2-c2nnn(CC(=O)Nc3ccc4c(c3)OCCO4)n2)c1 6.18%
C/C(CC(=O)NC(C)c1ccccc1)=N\NC(N)=S (configuration not stated) 0.63%
Cc1ccccc1NS(=O)(=O)CCCCC(Cl)(Cl)Cl 5.02%
Cc1nnc(SC(C(=O)c2ccccc2)c2ccccc2)[nH]c1=O (configuration not stated) 14.7%
O=C(COC(=O)c1ccncc1)c1ccccc1 -18.8%
O=C(Nc1cc(S(=O)(=O)N2CCOCC2)ccc1OCC(F)(F)F)c1ccc(N2CCCC2=O)cc1 1.27%
CN(C(=O)COc1ncnc2c1cnn2-c1ccccc1)C1CCCCC1 11.5%
Cc1ccc(CSc2nc3[nH]ncc3c(=O)[nH]2)cc1 -16.1%
Cc1ccc(NNC(=O)C2CCC2)cc1C -8.76%
Cc1ccccc1NC(=O)C(C)c1ccc(-c2ccccc2)c(F)c1 (configuration not stated) -1.18%
CSc1nc(N(C)NC(=O)c2cccc(C)c2)c2ccccc2n1 25.9%
COc1ccc(C(C)=O)cc1CN1C(=O)NC2(CCCCC2C)C1=O (configuration not stated) 19%
CS(=O)(=O)N(CC(=O)N1CCN(Cc2ccccc2)CC1)c1ccc2c(c1)OCCO2 19.4%
CCCCN1C(=S)NC[C@@H]1C(C)CC (some centres not stated) -3.76%
CCCCCc1c(Cc2ccccc2)ncn1CCc1ccccc1OC 49.9%
COc1cccc(N2CCN(C(=O)C3CCCN(S(=O)(=O)c4cnc[nH]4)C3)CC2)c1 (configuration not stated) -3.43%
O=C(CN(Cc1ccccc1)C(=O)CCC(=O)Nc1ccccn1)NCCc1ccccc1 -13.3%
CCCCOc1ccc(CON(C(C)=O)C(C)=O)cc1Cl -35.4%
CCOC(=O)c1c(C)oc2cc(Sc3ccccc3)c(O)c(O)c12 -45.5%
O=C(O)c1ccc2c(=O)n3c(nc2c1)/C(=C/c1ccc(Cl)c([N+](=O)[O-])c1)CC3 -0.87%
CC(C)(Oc1ccc(C2CC2(Cl)Cl)cc1)C(=O)O (configuration not stated) -11.2%
CCCc1cc(=O)[nH]c(SCC(=O)Nc2sc3c(c2C#N)CCCC3)n1 -13.3%
C/C(=N\NS(=O)(=O)c1ccc(Cl)cc1)c1ccc(NC(=O)c2ccco2)cc1 -42.5%
COc1cc2c(C(=O)O)c(C)n(C)c2c2ccccc12 6.89%
Cc1nn(C(C)(C)C)c(OC(=O)CC(C)C)c1S(=O)(=O)c1ccccc1 12.4%
CC1CCN(c2ccc3c(c2)S(=O)(=O)c2cc(C(=O)O)ccc2C3=O)CC1 -46.1%
COc1ccc(C2=NOC(C(=O)NCc3ccco3)C2)cc1OC (configuration not stated) 14.5%
CC1=NN(C(=O)CCCc2ccccc2)C(O)(C(F)(F)F)C1 (configuration not stated) 6.41%
O=C(CCNC(=O)Cn1ccc2ccccc2c1=O)NCCC1=CCCCC1 7.75%
COc1cc(NC(=O)COc2ccccc2Cl)ccc1NC(=O)C(C)C -6.06%
O=C(Cc1ccc(Cl)cc1)NC1CCS(=O)(=O)C1 (configuration not stated) 3.91%
O=C1NC(c2ccncc2)Nc2sc3c(c21)CCCC3 (configuration not stated) -12.2%
CN1C(=O)/C(=C/C=C2\SCCN2C)OC1=S -2.27%
Cc1ccccc1C(=O)Nc1cccc(-c2nnc(SCC(=O)O)n2C)c1 18.5%
